“And” between values parts separate entries of the source, which are not always exact repeats. Identical values can stand only once. The campaign covered roughly 5,500 compounds. About 2,000 (36%) were called active. About 18% were inconclusive and are not listed. Rule as the data show it: active = normalized growth mostly below about 0.91 (no sharp cut-off); inconclusive = no clear call, values can overlap the other calls; inactive = mostly above about 0.92. The list shows a part of the results.
Experiment: chemical genetic growth profiling, strain panel (AID 1159580);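 also: tested at 20 µM; growth read once vehicle control cultures reached saturation at 30 °C; 1 = growth at the plate median or of vehicle wells; lower values mean less growth of the strain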
Settings: S. cerevisiae deletion strains, growth OD

Measured: normalized growth

COC(=O)C[C@H]1C(C)(C)[C@@H](O)[C@@H]2CC3=C4CC(O)O[C@@H](c5ccoc5)[C@]4(C)CCC3[C@@]1(C)C2=O (some centres not stated)
inactive: locus YAL013W, strain DEP1, active compounds read low 1.01 | locus YAL021C, strain ccr4, active compounds read low 1.01 | locus YAL026C, strain drs2, active compounds read low 1.06 | locus YAL030W, strain snc1, active compounds read low 1.03 | locus YBL061C, strain skt5, active compounds read low 1.03 | locus YBR009C, strain hhf1, active compounds read low 1.02 | locus YBR021W, strain FUR4, active compounds read low 1.07 | locus YBR023C, strain chs3, active compounds read low 1 | locus YBR171W, strain sec66, active compounds read low 1.05 | locus YBR229C, strain ROT2, active compounds read low 1 | locus YBR231C, strain swc5, active compounds read low 1.03 | locus YBR279W, strain paf1, active compounds read low 1.03 | locus YCL011C, strain gbp2, active compounds read low 1 | locus YCL016C, strain dcc1, active compounds read low 0.99 | locus YCL029C, strain bik1, active compounds read low 0.99 | locus YCL069W, strain vba3, active compounds read low 1.01 | locus YCR088W, strain abp1, active compounds read low 1.02 | locus YDL005C, strain med2, active compounds read low 1.03 | locus YDL035C, strain GPR1, active compounds read low 1.03 | locus YDL040C, strain nat1, active compounds read low 1.02 | locus YDL074C, strain BRE1, active compounds read low 1.01 | locus YDL101C, strain DUN1, active compounds read low 1 | locus YDL134C, strain PPH21, active compounds read low 0.978 | locus YDL185W, strain tfp1, active compounds read low 0.962 | locus YDL192W, strain arf1, active compounds read low 0.989 | locus YDR001C, strain nth1, active compounds read low 1.02 | locus YDR069C, strain doa4, active compounds read low 1.02 | locus YDR101C, strain arx1, active compounds read low 0.999 | locus YDR137W, strain rgp1, active compounds read low 1.01 | locus YDR159W, strain sac3, active compounds read low 1.09 | locus YDR162C, strain NBP2, active compounds read low 0.987 | locus YDR195W, strain ref2 1.01 | locus YDR297W, strain sur2, active compounds read low 1.03 | locus YDR318W, strain mcm21, active compounds read low 0.991 | locus YDR334W, strain swr1, active compounds read low 1.03 | locus YDR335W, strain msn5, active compounds read low 1.01 | locus YDR388W, active compounds read low 0.984 | locus YDR392W, strain spt3, active compounds read low 0.938 | locus YDR502C, strain sam2, active compounds read low 0.981 | locus YEL003W, strain gim4, active compounds read low 1.05 | locus YEL037C, strain rad23, active compounds read low 1.03 | locus YEL061C, strain CIN8 (second series), active compounds read low 1.02 | locus YEL061C, strain CIN8, active compounds read low 1.01 | locus YER015W, strain faa2, active compounds read low 1.01 | locus YER016W, strain bim1, active compounds read low 1.02 | locus YER110C, active compounds read low 0.98 | locus YER111C, strain swi4, active compounds read low 1.03 | locus YER155C, strain BEM2 (second series), active compounds read low 1.08 | locus YER155C, strain BEM2, active compounds read low 0.998 | locus YER167W, strain BCK2, active compounds read low 1.01 | locus YFR010W, strain ubp6, active compounds read low 1.05 | locus YGL078C, strain dbp3, active compounds read low 0.97 | locus YGL086W, strain mad1, active compounds read low 1.02 | locus YGL167C, strain pmr1, active compounds read low 1.02 | locus YGL173C, strain kem1, active compounds read low 1.06 | locus YGL227W, strain vid30, active compounds read low 1.03 | locus YGL240W, strain doc1, active compounds read low 1.04 | locus YGL248W, strain PDE1, active compounds read low 1.01 | locus YGL253W, strain hxk2, active compounds read low 1.04 | locus YGR078C, strain PAC10, active compounds read low 0.985 | locus YGR135W, strain pre9, active compounds read low 0.95 | locus YGR229C, strain SMI1, active compounds read low 1.04 | locus YGR252W, strain gcn5, active compounds read low 0.981 | locus YHR013C, strain ard1, active compounds read low 1.01 | locus YHR027C, strain rpn1, active compounds read low 1.02 | locus YHR030C, strain SLT2, active compounds read low 1.01 | locus YHR079C, strain IRE1 (second series), active compounds read low 0.984 | locus YHR079C, strain IRE1, active compounds read low 1.01 | locus YHR094C, strain hxt1, active compounds read low 0.979 | locus YHR129C, strain ARP1, active compounds read low 1 | locus YHR142W, strain chs7, active compounds read low 0.994 | locus YHR200W, strain rpn10, active compounds read low 0.996 | locus YIL066C, strain RNR3, active compounds read low 1.02 | locus YIL073C, strain SPO22, active compounds read low 0.916 | locus YIL125W, strain kgd1, active compounds read low 0.987 | locus YIR030C, strain dcg1, active compounds read low 0.976 | locus YJL092W, strain hpr5, active compounds read low 1.03 | locus YJL095W, strain BCK1 (second series), active compounds read low 1.02 | locus YJL095W, strain BCK1, active compounds read low 0.977 and 1.02 | locus YJL115W, strain asf1, active compounds read low 1.03 | locus YJL129C, strain trk1, active compounds read low 1 | locus YJL134W, strain LCB3, active compounds read low 1 | locus YJL154C, strain vps35, active compounds read low 1.02 | locus YJL164C, strain tpk1, active compounds read low 1.01 | locus YJL166W, strain qcr8, active compounds read low 1.03 | locus YJL168C, strain set2, active compounds read low 0.991 | locus YJL187C, strain SWE1 (second series), active compounds read low 0.987

— PubChem BioAssay AID1159580 (chemical genetic matrix, 2015)
